Assay results published in PubChem BioAssay (NCATS).
Where “and” joins values, the source holds several entries; their conditions need not be identical. Equal values may be shown once. Results filed as inconclusive are left out. Calls of active or inactive are those of the source. The call rests on the fitted dose curve; in most records, active means well fitted curve in the direction sought with a large enough effect; inconclusive means small, poorly fitted or top-dose-only effect, or another doubt; inactive means no such curve, though single readings can be large; an effect the other way counts as inactive or inconclusive.

Columns and labels:
CRL-7250 = normal cell line; assay: Cytotoxic Profiling of Annotated Libraries Using Quantitative High-Throughput Screening (AID 1296008); conditions: Five cell lines viability, CellTiter-Glo ATP luminescence, 48-72 h; max response: stronger effect = lower value; further: nearly all actives have a fitted effect of over 60% in size; on max response: on the % scale 0 is the no-effect control and ±100 the full control effect
How it was run: (§1)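 Compounds were pin-transferred onto cells and incubated 48 or 72 hr at 37 degree Celsius, 95% humidity. CellTiter-Glo was added, plates sat 10 min at room temperature, then ATP-coupled luminescence was imaged as the viability read-out.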

HaCat [1] = assay: as above; conditions: Five cell lines viability, CellTiter-Glo ATP luminescence, 48-72 h; max response: stronger effect = lower value
How it was run: as §1

KB-3-1 = assay: as above; conditions: Five cell lines viability, CellTiter-Glo ATP luminescence, 48-72 h; max response: stronger effect = lower value
How it was run: as §1

NIH3T3 [2] = assay: as above; conditions: Five cell lines viability, CellTiter-Glo ATP luminescence, 48-72 h; max response: stronger effect = lower value
How it was run: as §1

HACAT [3] = assay: qHTS assay to identify novel small-molecules to repurpose for Merkel cell carcinoma treatment (AID 1296009); conditions: MCC and control cell lines, CellTiter-Glo viability, 72 h; at 44.8 µM (top of the series) unless noted; further: nearly all actives have a fitted effect of over 60% in size
How it was run: (§2)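 Luminescence from CellTiter-Glo, read 10 min after addition at room temperature, reported viability following a 72 hr, 37 degree celsius treatment with NPC or MIPE compounds in titration; values normalized to plate controls.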

MCC-13 = assay: as above; conditions: MCC and control cell lines, CellTiter-Glo viability, 72 h; series mostly up to 46 µM
How it was run: as §2

MCC-26 = assay: as above; conditions: MCC and control cell lines, CellTiter-Glo viability, 72 h; series mostly up to 46 µM
How it was run: as §2

MKL-1 = assay: as above; conditions: MCC and control cell lines, CellTiter-Glo viability, 72 h; series mostly up to 46 µM
How it was run: as §2

MKL-2 = assay: as above; conditions: MCC and control cell lines, CellTiter-Glo viability, 72 h; series mostly up to 46 µM
How it was run: as §2

UISO = assay: as above; conditions: MCC and control cell lines, CellTiter-Glo viability, 72 h; series mostly up to 46 µM
How it was run: as §2

WaGa = assay: as above; conditions: MCC and control cell lines, CellTiter-Glo viability, 72 h; series mostly up to 46 µM
How it was run: as §2

C33A = assay: Primary qHTS to identify gynecologic anti-cancer compounds using libraries of approved drugs and bioactive compounds (AID 1345084); conditions: Gynecologic cancer cell panel viability, ATPlite luminescence, 48 h; series mostly up to 57.5 µM; further: nearly all actives have a fitted effect of over 55% in size
How it was run: (§3)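 Measured: luminescence after ATPlite addition (15 min, RT). Exposure: 48 h, 37 C, 5% CO2.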

CAOV3 = assay: as above; conditions: Gynecologic cancer cell panel viability, ATPlite luminescence, 48 h; series mostly up to 57.5 µM
How it was run: as §3

CASKI = assay: as above; conditions: Gynecologic cancer cell panel viability, ATPlite luminescence, 48 h; series mostly up to 57.5 µM
How it was run: as §3

Es-2 = assay: as above; conditions: Gynecologic cancer cell panel viability, ATPlite luminescence, 48 h; series mostly up to 57.5 µM
How it was run: as §3

HeLa = assay: as above; conditions: Gynecologic cancer cell panel viability, ATPlite luminescence, 48 h; series mostly up to 57.5 µM
How it was run: as §3

W2 = assay: qHTS profiling for inhibitors of Plasmodium falciparum proliferation (AID 504749); further: nearly all actives have a fitted effect of over 60% in size; conditions: P. falciparum in erythrocytes, SYBR Green DNA, 72 h; series mostly up to 28.7 µM
How it was run: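 Fluorescence of SYBR Green-bound parasite DNA, read at 485/535 nm, served as the growth measure. Infected erythrocytes were cultured with compound 72 h; artemisinin (0.29 uM) and DMSO wells defined the normalization range.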

HEK293 = assay: Cytotoxic Profiling of Annotated Libraries Using Quantitative High-Throughput Screening (AID 1296008); conditions: Five cell lines viability, CellTiter-Glo ATP luminescence, 48-72 h; max response: stronger effect = lower value; further: nearly all actives have a fitted effect of over 60% in size; on max response: on the % scale 0 is the no-effect control and ±100 the full control effect
How it was run: as §1

NIH3T3 [4] = assay: qHTS assay to identify novel small-molecules to repurpose for Merkel cell carcinoma treatment (AID 1296009); conditions: MCC and control cell lines, CellTiter-Glo viability, 72 h; at 44.8 µM (top of the series); further: nearly all actives have a fitted effect of over 60% in size
How it was run: as §2

HEK293T = assay: as above; conditions: MCC and control cell lines, CellTiter-Glo viability, 72 h; at 44.8 µM (top of the series) unless noted
How it was run: as §2
Potency means the concentration at half of the fitted maximal effect.

CCc1cc(Cl)c(OC)c(C(=O)NC[C@@H]2CCCN2CC)c1O
inactive: max response (CRL-7250) 3.41% | outcome (HaCat [1]) | max response (KB-3-1) -11.4% and -0.677% and -21.5% | max response (NIH3T3 [2]) 4.04% | outcome (HACAT [3]) | Potency (MCC-13) | Potency (MCC-26) | Potency (MKL-1) | Potency (MKL-2) | Potency (UISO) | Potency (WaGa) | Potency (C33A) | Potency (CAOV3) | Potency (CASKI) | Potency (Es-2) | Potency (HeLa)

COc1ccc(C(Cl)=C(c2ccc(OC)cc2)c2ccc(OC)cc2)cc1
inactive: outcome (CRL-7250) | max response (HaCat [1]) -3.14% | max response (KB-3-1) 9.01% | max response (NIH3T3 [2]) -2.4% | Potency (MCC-13) | Potency (MCC-26) | Potency (MKL-1) | Potency (MKL-2) | Potency (UISO) | Potency (WaGa) | Potency (C33A) | Potency (CAOV3) | Potency (CASKI) | Potency (Es-2) | Potency (HeLa)

CC(=O)OCC(=O)[C@H]1CC[C@H]2[C@@H]3CCC4=CC(=O)CC[C@]4(C)[C@H]3CC[C@]12C
inactive: max response (CRL-7250) 1.7% | outcome (HaCat [1]) | max response (KB-3-1) -19.8% | max response (NIH3T3 [2]) 0.692% | outcome (HACAT [3]) | Potency (MCC-13) | Potency (MCC-26) | Potency (MKL-1) | Potency (MKL-2) | Potency (UISO) | Potency (WaGa) | Potency (C33A) | Potency (CAOV3) | Potency (CASKI) | Potency (Es-2)
active: Potency (HeLa) 11.2 µM

OCCOCCN1CCN(C2=Nc3ccccc3Sc3ccccc32)CC1
active: Potency (W2) 4.26 µM
inactive: max response (CRL-7250) -6.31% | outcome (HaCat [1]) | max response (KB-3-1) -2.1% | max response (NIH3T3 [2]) -7.78% | outcome (HACAT [3]) | Potency (MCC-13) | Potency (MKL-1) | Potency (MKL-2) | Potency (UISO) | Potency (WaGa) | Potency (C33A) | Potency (CASKI) | Potency (Es-2) | Potency (HeLa)

CC(C)n1c(/C=C/[C@@H](O)C[C@@H](O)CC(=O)O)c(-c2ccc(F)cc2)c2ccccc21
active: Potency (CRL-7250) 1.5 µM | Potency (HEK293) 16.8 µM | Potency (NIH3T3 [2]) 11.9 µM | Potency (MCC-13) 9.44 µM | Potency (MCC-26) 13.3 µM | Potency (MKL-1) 13.3 µM | Potency (UISO) 3.35 µM
inactive: Potency (CASKI) | Potency (Es-2)

Cc1ccc(O)c([C@H](CCN(C(C)C)C(C)C)c2ccccc2)c1
inactive: max response (CRL-7250) -4.37% | outcome (HaCat [1]) | max response (KB-3-1) -10.6% | max response (NIH3T3 [2]) -1.6% | outcome (HACAT [3]) | Potency (MCC-13) | Potency (MCC-26) | Potency (MKL-1) | Potency (MKL-2) | Potency (UISO) | Potency (C33A) | Potency (CAOV3) | Potency (CASKI) | Potency (Es-2) | Potency (HeLa)
active: Potency (W2) 0.849 µM

COc1ccc(S(=O)(=O)N2c3ccc(Cl)cc3[C@@](O)(c3ccccc3Cl)[C@H]2C(=O)N2CCC[C@@H]2C(N)=O)cc1OC
inactive: max response (CRL-7250) -16.1% | max response (HaCat [1]) -3.91% | max response (KB-3-1) -5.62% | max response (NIH3T3 [2]) 1.04% | Potency (MCC-13) | Potency (MCC-26) | Potency (MKL-1) | Potency (MKL-2) | Potency (UISO) | Potency (WaGa) | Potency (C33A) | Potency (CASKI) | Potency (Es-2) | Potency (HeLa)

C[C@@H](O)[C@H]1C(=O)N2C(C(=O)O)=C([C@H]3CCCO3)S[C@H]12
inactive: max response (HEK293) -1.4% | outcome (HaCat [1]) | max response (KB-3-1) 3.93% | outcome (NIH3T3 [2]) | outcome (HACAT [3]) | Potency (MCC-13) | Potency (MCC-26) | Potency (MKL-1) | Potency (MKL-2) | outcome (NIH3T3 [4]) | Potency (UISO) | Potency (WaGa) | Potency (C33A) | Potency (CASKI) | Potency (Es-2) | Potency (HeLa)

CO[C@]12C[C@@H](COC(=O)c3cncc(Br)c3)CN(C)[C@@H]1Cc1cn(C)c3cccc2c13
inactive: max response (HEK293) -26.4% | outcome (HaCat [1]) | max response (KB-3-1) 9.31% | max response (NIH3T3 [2]) 0.842% | outcome (HACAT [3]) | Potency (MCC-13) | Potency (MCC-26) | Potency (MKL-1) | Potency (MKL-2) | Potency (UISO) | Potency (WaGa) | Potency (C33A) | Potency (CASKI) | Potency (Es-2) | Potency (HeLa)
active: Potency (W2) 6.75 µM

FC(F)(F)C(F)(F)C(F)(F)C(F)(F)C(F)(F)C(F)(F)C(F)(F)C(F)(F)Br
inactive: Potency (W2) | max response (HEK293) 0.523% | outcome (HaCat [1]) | max response (KB-3-1) 13.3% | max response (NIH3T3 [2]) -4.33% | outcome (HACAT [3]) | Potency (MCC-13) | Potency (MCC-26) | Potency (MKL-1) | Potency (MKL-2) | Potency (UISO) | Potency (WaGa) | Potency (C33A) | Potency (CAOV3) | Potency (CASKI) | Potency (Es-2) | Potency (HeLa)

O=C1OC2(c3ccccc31)c1cc(Br)c(O)c(Br)c1Oc1c2cc(Br)c(O)c1Br
inactive: outcome (HEK293) | outcome (HaCat [1]) | max response (KB-3-1) -24.7% | max response (NIH3T3 [2]) -4.74% | outcome (HACAT [3]) | outcome (HEK293T) | Potency (MCC-13) | Potency (MCC-26) | Potency (MKL-1) | Potency (MKL-2) | Potency (UISO) | Potency (WaGa) | Potency (C33A) | Potency (CAOV3) | Potency (CASKI) | Potency (Es-2) | Potency (HeLa)

CCCCNc1ccc(C(=O)OCCOCCOCCOCCOCCOCCOCCOCCOCCOC)cc1
inactive: Potency (W2) | max response (CRL-7250) -14.1% | max response (HaCat [1]) 0.553% | max response (KB-3-1) -13.9% | max response (NIH3T3 [2]) -8.1% | Potency (MCC-13) | Potency (MCC-26) | Potency (MKL-1) | Potency (MKL-2) | Potency (C33A) | Potency (CAOV3) | Potency (CASKI) | Potency (HeLa)

CN1CCN(C2=Nc3cc(F)ccc3Cc3ccccc32)CC1
active: Potency (W2) 7.57 µM
inactive: max response (CRL-7250) -25% | max response (HaCat [1]) -42.8% | max response (KB-3-1) 0.909% | max response (NIH3T3 [2]) -19.6% | Potency (MCC-13) | Potency (MCC-26) | Potency (MKL-1) | Potency (MKL-2) | Potency (UISO) | Potency (C33A) | Potency (CAOV3) | Potency (CASKI) | Potency (Es-2) | Potency (HeLa)
